Assay results reported in PubChem BioAssay (EPA / NIEHS).
Activity calls are given as the source filed them. Rule for the calls: active = hit-call score of the fitted dose curve at least 0.9, where 1 is the maximum; inactive = score below 0.9.

How the values were obtained:
[1] = APR_HepG2_CellLoss_72hr: Apredica 72-hour HepG2 Assay for Cell Loss (AID 2282915); conditions: high-content imaging
Method in brief: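 HepG2 cells exposed 72 h to compound at 0.39–200 uM (10 concentrations, duplicate) in 0.5% DMSO. Fixed with 3.7% formaldehyde and Hoechst 33342-stained. Imaged at 20x; nuclear count gives cell number, fitted bidirectionally versus DMSO.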

[2] = APR_HepG2_P-H2AX_72hr: Apredica 72-hour HepG2 Assay for H2AX Phosphorylation (AID 2282916); conditions: imaging, actives raise or lower the signal;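 note: phospho-histone H2A.x immunostain intensity per cell marking DNA damage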
Method in brief: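 Phospho-histone H2A.x immunofluorescence, multiplexed with Hoechst and c-Jun, quantified by high-content imaging. Compounds applied to HepG2 for 72 h across ten concentrations (0.39–200 uM, 0.5% DMSO), in duplicate; DMSO baseline.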

[3] = APR_HepG2_MitoMembPot_72hr: Apredica 72-hour HepG2 Assay for Mitochondrial Membrane Potential (AID 2282917); conditions: imaging, actives raise or lower the signal
Method in brief: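 HepG2 cells dosed 72 hr with compound at 0.39–200 uM in duplicate, 0.5% v/v DMSO final. Mitochondria stained with 250 nM MitoTracker Red CMXRos for 30 min before formaldehyde fixation, imaged by high-content fluorescence; bidirectional fit versus DMSO.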

[4] = APR_HepG2_MitoticArrest_72hr: Apredica 72-hour HepG2 Assay for Mitotic Arrest (AID 2282918); conditions: high-content imaging, actives raise or lower the signal
Method in brief: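 HepG2 cells were exposed for 72 hr to compound at 0.39–200 uM (10 concentrations, duplicate) in 0.5% v/v DMSO, fixed in 3.7% formaldehyde, immunostained for phospho-histone H3 with Hoechst 33342 and imaged by high-content fluorescence; bidirectional fits versus DMSO.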

[5] = APR_HepG2_MicrotubuleCSK_72hr: Apredica 72-hour HepG2 Assay for Microtubule CSK Stabilty (AID 2282919); conditions: HepG2 microtubule cytoskeleton, high-content imaging, actives raise or lower the signal
Method in brief: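 HepG2, 72 hr cmpd exposure, 0.39–200 uM (10 pts, duplicate), 0.5% DMSO. 3.7% formaldehyde fix, 0.5% Triton perm, anti-alpha-tubulin/Cy5 plus Hoechst. HCS fluorescence intensity; bidirectional fit vs DMSO baseline; taxol as positive control.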

[6] = APR_HepG2_P-H2AX_24hr: Apredica 24-hour HepG2 Assay for H2AX Phosphorylation (AID 2282920); conditions: high-content imaging, actives raise or lower the signal
Method in brief: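 HepG2 human liver cells were exposed for 24 hr to compounds at 0.39–200 uM in duplicate, with 0.5% v/v DMSO final. Fixed cells were immunostained for phospho-histone H2A.x plus Hoechst 33342, imaged by HCS fluorescence, and fitted bidirectionally against DMSO.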

[7] = APR_HepG2_StressKinase_72hr: Apredica 72-hour HepG2 Assay for Stress Kinase (AID 2282921); conditions: HepG2 stress kinase (phospho-c-Jun) imaging, actives raise or lower the signal
Method in brief: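 Stress kinase signal is phospho-c-Jun immunofluorescence (1:500 primary, Cy3 secondary) in fixed, permeabilized human HepG2 cells imaged at 20x. Exposure lasted 72 hr over ten concentrations from 0.39 to 200 uM, 0.5% DMSO, in duplicate. Bidirectional fit versus DMSO.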

[8] = APR_HepG2_StressKinase_24hr: Apredica 24-hour HepG2 Assay for Stress Kinase (AID 2282922); conditions: HepG2 stress kinase (phospho-c-Jun) imaging, actives raise or lower the signal
Method in brief: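 Read-out: phospho-c-Jun immunofluorescence (Cy3 secondary) quantified by high-content imaging at 20x, nuclei defined by Hoechst 33342. Human HepG2 liver cells dosed 24 hr, 0.39–200 uM, DMSO 0.5% v/v; gain or loss of signal fitted relative to DMSO.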

[9] = APR_HepG2_MitoMass_72hr: Apredica 72-hour HepG2 Assay for Mitochondrial Mass (AID 2282924); conditions: high-content imaging, actives raise or lower the signal;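 note: MitoTracker Red CMXRos stain intensity per cell imaged as mitochondrial mass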
Method in brief: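 Read-out: MitoTracker Red fluorescence intensity from automated imaging (20x, six fields per well) in human HepG2 liver cells. Dosing ran 72 hr, 0.39–200 uM, 0.5% DMSO; bidirectional curve fitting versus DMSO baseline.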

[10] = APR_HepG2_NuclearSize_72hr: Apredica 72-hour HepG2 Assay for Nuclear Size (AID 2282925); conditions: high-content imaging, actives raise or lower the signal
Method in brief: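 Read-out: nuclear diameter from Hoechst 33342 images (ArrayScan, 20x, six fields/well), via cell-cycle image analysis. HepG2 were dosed 0.39–200 uM for 72 hr in 0.5% DMSO. Bidirectional fit relative to DMSO.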

[11] = ATG_CRE_CIS: Attagene CIS-FACTORIAL HepG2 Assay for human cAMP Responsive Element (CRE) binding protein 3 (AID 2282926); conditions: HepG2 CRE cis-reporter, Attagene multiplexed mRNA; actives raise or lower the signal
Method in brief: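 Capillary electrophoresis of 6-FAM-labelled, HpaI-digested PCR products quantified reporter transcripts. These came from HepG2 transiently transfected with cis-element reporters and exposed to test chemicals for 24 hours, with DMSO defining baseline activity.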

[12] = target: CCAAT/enhancer-binding protein beta (Homo sapiens) (UniProt P17676); assay: ATG_C_EBP_CIS: Attagene CIS-FACTORIAL HepG2 Assay for human CCAAT/Enhancer Binding Protein (C/EBP) beta (AID 2282927); conditions: HepG2 Attagene cis-factorial transcription factor reporter; actives raise or lower the signal
CCAAT/enhancer-binding protein beta (Homo sapiens), sequence (P17676 whole entry, looked up): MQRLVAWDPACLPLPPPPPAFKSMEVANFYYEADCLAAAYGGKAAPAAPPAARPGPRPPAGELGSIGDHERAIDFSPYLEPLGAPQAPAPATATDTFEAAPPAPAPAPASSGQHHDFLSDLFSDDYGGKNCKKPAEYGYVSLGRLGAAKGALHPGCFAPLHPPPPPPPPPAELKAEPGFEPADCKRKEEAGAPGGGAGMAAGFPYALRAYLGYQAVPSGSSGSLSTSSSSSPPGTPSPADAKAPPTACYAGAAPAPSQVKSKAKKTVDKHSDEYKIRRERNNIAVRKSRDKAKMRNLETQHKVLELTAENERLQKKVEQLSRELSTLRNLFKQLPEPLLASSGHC
Method in brief: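 Transiently transfected HepG2 (MRTU library, endogenous TF-driven promoters); 24 h dosing; total RNA → oligo(dT) RT → PCR → 6-FAM primer extension → HpaI digest → CE; fit bidirectionally vs DMSO.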

[13] = ATG_CMV_CIS: Attagene CIS-FACTORIAL HepG2 Assay for human CMV (Internal Marker) (AID 2282928); conditions: HepG2 CMV promoter reporter, transcription factor profiling; actives raise or lower the signal;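 note: endpoint acts as a background internal control marker rather than a target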
Method in brief: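 Readout: fluorescent reporter cDNA fragments separated by capillary electrophoresis after RT-PCR and HpaI cut. Cells: HepG2 carrying transfected cis-promoter reporter constructs, dosed 24 h. Endpoint serves as background internal-marker control, fit bidirectionally versus DMSO.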

[14] = ATG_DR4_LXR_CIS: Attagene CIS-FACTORIAL HepG2 Assay for human Liver X Receptor (LXR), DR4 submotif (AID 2282929); conditions: HepG2 Attagene DR4 cis-reporter, mRNA transcription; actives raise or lower the signal
Method in brief: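 The endpoint is DR4-element-driven reporter transcripts after 24 h chemical exposure of transfected HepG2 cells. These were measured via RT-PCR and capillary electrophoresis, and gain or loss of signal was fitted relative to DMSO controls.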

[15] = target: Aryl hydrocarbon receptor (Homo sapiens) (UniProt P35869); assay: ATG_Ahr_CIS: Attagene CIS-FACTORIAL HepG2 Assay for human Aryl Hydrocarbon Receptor (Ahr) (AID 2282930); conditions: HepG2 AhR cis-factorial reporter transcription; actives raise or lower the signal
Aryl hydrocarbon receptor (Homo sapiens), sequence (P35869 whole entry, looked up): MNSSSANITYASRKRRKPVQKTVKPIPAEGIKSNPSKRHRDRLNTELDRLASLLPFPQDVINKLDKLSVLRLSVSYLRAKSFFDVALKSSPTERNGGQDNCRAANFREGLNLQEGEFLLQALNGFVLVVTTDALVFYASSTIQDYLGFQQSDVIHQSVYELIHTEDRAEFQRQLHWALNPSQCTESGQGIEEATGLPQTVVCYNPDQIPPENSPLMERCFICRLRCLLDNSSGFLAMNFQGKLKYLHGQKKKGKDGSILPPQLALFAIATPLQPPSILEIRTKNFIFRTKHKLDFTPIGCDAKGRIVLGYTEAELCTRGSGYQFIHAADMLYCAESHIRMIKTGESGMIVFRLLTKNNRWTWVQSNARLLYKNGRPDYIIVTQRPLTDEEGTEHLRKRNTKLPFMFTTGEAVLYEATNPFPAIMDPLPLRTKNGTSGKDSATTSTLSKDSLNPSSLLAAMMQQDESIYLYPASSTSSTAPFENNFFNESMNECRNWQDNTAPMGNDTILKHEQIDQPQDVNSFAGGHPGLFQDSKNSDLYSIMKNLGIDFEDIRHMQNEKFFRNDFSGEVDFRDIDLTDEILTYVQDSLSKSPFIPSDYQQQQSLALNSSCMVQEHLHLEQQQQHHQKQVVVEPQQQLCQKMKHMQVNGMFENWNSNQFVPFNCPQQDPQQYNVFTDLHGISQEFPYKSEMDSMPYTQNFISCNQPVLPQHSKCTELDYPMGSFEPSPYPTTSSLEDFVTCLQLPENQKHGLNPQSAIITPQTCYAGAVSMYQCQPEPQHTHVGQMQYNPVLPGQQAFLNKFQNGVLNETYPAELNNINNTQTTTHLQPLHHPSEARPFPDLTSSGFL
Method in brief: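 Read-out: reporter mRNA quantified by RT-PCR with fluorescent primer extension and capillary electrophoresis. Human HepG2 liver cells carried transfected cis-promoter reporter units and were exposed to chemical for 24 h; gain or loss fitted relative to DMSO.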

[16] = ATG_AP_1_CIS: Attagene CIS-FACTORIAL HepG2 Assay for human Activator Protein 1 (AP-1) (AID 2282931); conditions: HepG2 Attagene cis-factorial AP-1 reporter mRNA; actives raise or lower the signal
Method in brief: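 Readout is reporter transcript level from endogenous transcription factor activity, quantified by RT-PCR with fluorescent primer extension and capillary electrophoresis. Transiently transfected HepG2 cells, 24 h exposure. Curves fitted both directions versus DMSO.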

[17] = ATG_AP_2_CIS: Attagene CIS-FACTORIAL HepG2 Assay for human Activator Protein 2 (AP-2) (AID 2282932); conditions: HepG2 AP-2 cis-reporter, Attagene transcription factor profiling; actives raise or lower the signal
Method in brief: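 Liver-derived HepG2 line, cis-reporter system measuring endogenous factors; 24 h dosing; reporter mRNA detected by fluorescent RT-PCR and capillary electrophoresis.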

[18] = ATG_BRE_CIS: Attagene CIS-FACTORIAL HepG2 Assay for human Bone Morphogenetic Protein (BMP) Response Element (BRE) (AID 2282933); conditions: HepG2 BMP response element reporter, Attagene transcription factor profiling; actives raise or lower the signal
Method in brief: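 Endogenous transcription factor activity at a BMP response element was monitored in transfected HepG2 cells 24 h after dosing. Fluorescent RT-PCR products were resolved by capillary electrophoresis, and activity was fitted in both directions versus DMSO.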

[19] = APR_HepG2_p53Act_72hr: Apredica 72-hour HepG2 Assay for p53 Activation (AID 2282923); conditions: high-content imaging, actives raise or lower the signal;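 note: average cellular p53 protein immunofluorescence intensity in HepG2 cells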
Method in brief: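 After 72 h with compound (ten points, 0.39 to 200 uM, final DMSO 0.5% v/v), fixed HepG2 cells were labelled with sheep anti-p53 and Hoechst 33342 and imaged; gain or loss versus DMSO scored.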

[20] = target: Retinoic acid receptor alpha (Homo sapiens) (UniProt P10276); assay: ATG_DR5_RAR_CIS: Attagene CIS-FACTORIAL HepG2 Assay for human Retinoic Acid Receptor Alpha (RARE), DR5 submotif (AID 2282934); conditions: HepG2 Attagene cis-factorial RARE DR5 reporter, mRNA; actives raise or lower the signal
Retinoic acid receptor alpha (Homo sapiens), sequence (P10276 whole entry, looked up): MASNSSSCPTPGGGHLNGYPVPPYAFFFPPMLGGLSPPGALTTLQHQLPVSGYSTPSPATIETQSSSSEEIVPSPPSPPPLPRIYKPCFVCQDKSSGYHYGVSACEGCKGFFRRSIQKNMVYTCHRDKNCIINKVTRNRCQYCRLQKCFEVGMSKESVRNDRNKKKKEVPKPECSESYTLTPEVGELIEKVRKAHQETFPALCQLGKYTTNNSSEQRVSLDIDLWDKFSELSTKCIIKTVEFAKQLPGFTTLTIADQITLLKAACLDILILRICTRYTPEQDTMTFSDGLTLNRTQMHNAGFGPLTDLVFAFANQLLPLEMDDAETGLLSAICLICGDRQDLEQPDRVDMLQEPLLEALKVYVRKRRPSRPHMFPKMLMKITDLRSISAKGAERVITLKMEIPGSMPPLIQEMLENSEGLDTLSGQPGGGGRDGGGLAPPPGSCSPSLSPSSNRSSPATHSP
Method in brief: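 Read-out: DR5-driven reporter transcript measured by RT-PCR, 6-FAM primer extension, HpaI digest and capillary electrophoresis. Human HepG2 liver cells carry transiently transfected cis-element reporter constructs; dosing lasts 24 h. Gain or loss of signal fitted against DMSO baseline.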

Measured: AC50

CCCN(CCC)c1c([N+](=O)[O-])cc(C(F)(F)F)cc1[N+](=O)[O-]
active: [1] 109 µM | [12] 2.59 µM | [13] 82.3 µM | [14] 24.1 µM
not listed: [19] | [20]
inactive: all other assays above

O=S1OCC2C(CO1)C1(Cl)C(Cl)=C(Cl)C2(Cl)C1(Cl)Cl (stereo not drawn)
active: [1] 100 µM | [5] 117 µM
inactive: all other assays above

CC(C)OC(=O)Nc1cccc(Cl)c1
active: [11] 15.3 µM | [12] 22.5 µM | [13] 34.1 µM
inactive: all other assays above
